From the supplement of paper PMC9950053
Structures can show the parent of a compound that is named as a salt.

System: Danio rerio larvae (5 dpf)
Test: 1-h baseline activity (% time moving, periods 1-6) minus DMSO control (percentage points); higher = more locomotor activity than DMSO larvae
Conditions: 10 µM; exposure time: 3 h pre-incubation + 3 h imaging
Description: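 Wild-type 5 dpf zebrafish larvae (n=48 per drug, 96-well plates, 28.5 °C) were exposed to Tocris FDA-approved library compounds at 10 µM (0.1% DMSO) for 3 h before and 3 h during imaging. Images were taken every 6 s during visual and acoustic stimuli, and larvae were tracked with Z-LaP Tracker. Each measure is the treated-group mean minus the DMSO control mean (n=844), in percentage points. This mapping covers compounds with 5-character plate codes.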

Point of comparison: `COc1ccccc1OCC(O)CN1CCN(CC(=O)Nc2c(C)cccc2C)CC1` (configuration not stated) [Ranolazine dihydrochloride], 1-h baseline activity 8.63. Against it:
- CC(=O)Oc1cc2c(s1)CCN(C(C(=O)C1CC1)c1ccccc1F)C2 (configuration not stated) [Prasugrel] — lower, -2.32
- NS(=O)(=O)c1cc2c(cc1Cl)NC(C1CC3C=CC1C3)NS2(=O)=O (configuration not stated) [Cyclothiazide] — lower, 0.814
- COc1ccccc1Oc1c(NS(=O)(=O)c2ccc(C(C)(C)C)cc2)nc(-c2ncccn2)nc1OCCO [Bosentan] — lower, 1.43
- O=C1CCc2ccc(OCCCCN3CCN(c4cccc(Cl)c4Cl)CC3)cc2N1 [Aripiprazole] — lower, 6.58
- OCCN1C[C@H](O)[C@@H](O)[C@H](O)[C@H]1CO [Miglitol] — lower, -2.34
- OCc1cc(C(O)CNCCCCCCOCCCCc2ccccc2)ccc1O (configuration not stated) [Salmeterol xinafoate] — higher, 12.2
- CC(C)(C(=O)O)c1ccc(C(O)CCCN2CCC(C(O)(c3ccccc3)c3ccccc3)CC2)cc1 (configuration not stated) [Fexofenadine hydrochloride] — lower, 5.08
- CCc1nc(N)nc(N)c1-c1ccc(Cl)cc1 [Pyrimethamine] — lower, -1.81
- CCCC1O[C@@H]2C[C@H]3[C@@H]4CCC5=CC(=O)C=C[C@]5(C)[C@H]4[C@@H](O)C[C@]3(C)[C@]2(C(=O)CO)O1 (some centres not stated) [Budesonide] — lower, 3.74
- NC(=O)OCC(COC(N)=O)c1ccccc1 [Felbamate] — lower, -2.82
- COCCc1ccc(OCC(O)CNC(C)C)cc1 (configuration not stated) [Metoprolol tartrate] — lower, 3.15
- N#C[C@@H]1C[C@@H]2C[C@@H]2N1C(=O)[C@@H](N)C12CC3CC(CC(O)(C3)C1)C2 [Saxagliptin hydrochloride] — lower, 2.3
- C#CCN[C@@H]1CCc2ccccc21 [Rasagiline mesylate] — lower, 4.3
- Cc1cc2c(s1)Nc1ccccc1N=C2N1CCN(C)CC1 [Olanzapine] — lower, 6.18
- C[C@H]1O[C@H](O[C@H]2[C@H](O)[C@@H](O)[C@@H](O[C@H]3[C@H](O)[C@@H](O)C(O)O[C@@H]3CO)O[C@@H]2CO)[C@H](O)[C@@H](O)[C@@H]1N[C@H]1C=C(CO)[C@@H](O)[C@H](O)[C@H]1O (some centres not stated) [Acarbose] — lower, -1.61
- CN[C@H]1CC[C@@H](c2ccc(Cl)c(Cl)c2)c2ccccc21 [Sertraline hydrochloride] — lower, -24
- COc1cc(N)c(Cl)cc1C(=O)NC1CCN(CCCOc2ccc(F)cc2)CC1OC (configuration not stated) [Cisapride] — lower, -0.963
- OC(c1cc(C(F)(F)F)nc2c(C(F)(F)F)cccc12)C1CCCCN1 (configuration not stated) [Mefloquine hydrochloride] — lower, -2.24
- CC[C@H]1OC(=O)[C@H](C)[C@@H](O[C@H]2C[C@@](C)(OC)[C@@H](O)[C@H](C)O2)[C@H](C)[C@@H](O[C@@H]2O[C@H](C)C[C@H](N(C)C)[C@H]2O)[C@](C)(O)C[C@@H](C)CN(C)[C@H](C)[C@@H](O)[C@]1(C)O [Azithromycin] — lower, -12
- Clc1ccc2nsnc2c1NC1=NCCN1 [Tizanidine hydrochloride] — lower, -14
- CNS(=O)(=O)Cc1ccc2[nH]cc(CCN(C)C)c2c1 [Sumatriptan succinate] — higher, 9.45
- CC(=O)Nc1ccc(O)cc1 [Acetaminophen] — lower, 6.48
- O=c1n(CCCN2CCN(c3cccc(Cl)c3)CC2)nc2ccccn12 [Trazodone hydrochloride] — lower, -3.8
- CC(C)OC(=O)C(C)(C)Oc1ccc(C(=O)c2ccc(Cl)cc2)cc1 [Fenofibrate] — lower, 6.92
- CCCCCCCN(CC)CCCC(O)c1ccc(NS(C)(=O)=O)cc1 (configuration not stated) [Ibutilide hemifumarate] — lower, -6.03
- O=C(O)C[C@H](O)C[C@H](O)/C=C/c1c(C2CC2)nc2ccccc2c1-c1ccc(F)cc1 [Pitavastatin calcium] — lower, -1.53
- CNCc1ccc(-c2[nH]c3cc(F)cc4c3c2CCNC4=O)cc1 [Rucaparib camsylate] — lower, -14.5
- CCCc1nn(C)c2c(=O)[nH]c(-c3cc(S(=O)(=O)N4CCN(C)CC4)ccc3OCC)nc12 [Sildenafil citrate] — lower, -12.4
- CN(C)C(=N)NC(=N)N [Metformin hydrochloride] — lower, -8.39
- CN(C)CCc1c[nH]c2ccc(C[C@H]3COC(=O)N3)cc12 [Zolmitriptan] — lower, 6.44
- CC(C)COCC(CN(Cc1ccccc1)c1ccccc1)N1CCCC1 (configuration not stated) [Bepridil hydrochloride] — lower, -2.55
- C[C@@H]1C[C@H]2[C@@H]3CCC4=CC(=O)C=C[C@]4(C)[C@@]3(F)[C@@H](O)C[C@]2(C)[C@@]1(O)C(=O)CO [Dexamethasone] — higher, 15.7
- COc1cc([C@@H]2c3cc4c(cc3[C@@H](O[C@@H]3O[C@@H]5CO[C@@H](C)O[C@H]5[C@H](O)[C@H]3O)[C@H]3COC(=O)[C@H]23)OCO4)cc(OC)c1O [Etoposide] — lower, 4.86
- COc1cc2nccc(Oc3ccc(NC(=O)C4(C(=O)Nc5ccc(F)cc5)CC4)cc3)c2cc1OC — higher, 15.1
- N#Cc1ccc2[nH]cc(CCCCN3CCN(c4ccc5oc(C(N)=O)cc5c4)CC3)c2c1 [Vilazodone hydrochloride] — lower, -24.2
- CNC(=O)c1cc(Oc2ccc(NC(=O)Nc3ccc(Cl)c(C(F)(F)F)c3)cc2)ccn1 [Sorafenib] — lower, -0.439
